Structures can show the parent of a compound that is named as a salt. ± gives the standard deviation of the averaged measurements.
What was measured:
Assay in all cases: growth (OD600 after 10 h); higher = more growth (less inhibition)
[1] = system: E. coli TESEC Alr+ wild-type control; conditions: compound 0.1 mM; raw OD600 reference: median of DMSO wells 0.241, cell-free background 0.041
Experimental: (§1)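 TESEC Mtb Alr E. coli, or the Alr+ wild-type control, in 384-well plates with Prestwick library compounds at 0.1 mM and 1% DMSO, across arabinose induction levels of 1E3 to 1E7 nM. Growth is read as OD600 after 10 h at 37 °C in triplicate biological replicates.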

E. coli TESEC Mtb Alr [2] = conditions: compound 0.1 mM
Experimental: as §1

E. coli TESEC Mtb Asd = conditions: compound 0.1 mM
Experimental: (§2)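 TESEC E. coli strains in which the native enzyme is deleted and replaced by arabinose-inducible Mtb Asd, DapB, CysH or TrpD, each grown in its selective medium. Strains were screened against the Prestwick library at 0.1 mM and 1% DMSO in 384-well format at low and high arabinose induction. Growth is read as OD600 after 10 h in triplicate.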

E. coli TESEC Mtb DapB = conditions: compound 0.1 mM
Experimental: as §2

E. coli TESEC Mtb Alr [3] = conditions: compound 0.1 mM; remark: listed apart in the source
Experimental: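 TESEC Mtb Alr E. coli (ΔaraC ΔtolC ΔentC Δalr ΔdadX, arabinose-inducible Mtb Alr) or the Alr+ wild-type control strain, grown in defined M9-fructose medium without D-alanine in 96-well plates with Prestwick library compounds at 0.1 mM and 1% DMSO. Low Alr induction is 0.1 µM arabinose and high induction is 10 mM arabinose.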

[4] = arabinose 1000 nM, raw OD600 reference: median of DMSO wells 0.294, cell-free background 0.041
[5] = arabinose 10000 nM, raw OD600 reference: median of DMSO wells 0.264, cell-free background 0.041
[6] = arabinose 100000 nM, raw OD600 reference: median of DMSO wells 0.201, cell-free background 0.041
[7] = arabinose 1000000 nM, raw OD600 reference: median of DMSO wells 0.193, cell-free background 0.041
[8] = arabinose 10000000 nM, raw OD600 reference: median of DMSO wells 0.146, cell-free background 0.041
[9] = arabinose induction (level): High, raw OD600 reference: median of DMSO wells 0.331, cell-free background 0.041
[10] = arabinose induction (level): Low, raw OD600 reference: median of DMSO wells 0.417, cell-free background 0.041
[11] = arabinose induction (level): High, raw OD600 reference: median of DMSO wells […], cell-free background 0.041
[12] = arabinose induction (level): Low, raw OD600 reference: median of DMSO wells 0.227, cell-free background 0.041
[13] = arabinose 100 nM, raw OD600 reference: median of DMSO wells 0.413, cell-free background 0.052
[14] = arabinose 10000000 nM, raw OD600 reference: median of DMSO wells […], cell-free background 0.052

Structure (SMILES)	growth [1]	growth (E. coli TESEC Mtb Alr [2]; [4])	growth (E. coli TESEC Mtb Alr [2]; [5])	growth (E. coli TESEC Mtb Alr [2]; [6])	growth (E. coli TESEC Mtb Alr [2]; [7])	growth (E. coli TESEC Mtb Alr [2]; [8])	growth (E. coli TESEC Mtb Asd; [9])	growth (E. coli TESEC Mtb Asd; [10])	growth (E. coli TESEC Mtb DapB; [11])	growth (E. coli TESEC Mtb DapB; [12])	growth (E. coli TESEC Mtb Alr [3]; [13])	growth (E. coli TESEC Mtb Alr [3]; [14])
CN[C@@H]1[C@H](O[C@H]2[C@H](O[C@H]3[C@H](O)[C@@H](O)[C@H](N=C(N)N)[C@@H](O)[C@@H]3N=C(N)N)O[C@@H](C)[C@]2(O)C=O)O[C@@H](CO)[C@H](O)[C@H]1O [Streptomycin sulfate]	0.04117 ± 5.8e-05	0.04617 ± 0.00029	0.0396 ± 0.00055	0.04577 ± 0.00042	0.03957 ± 0.00025	0.0731 ± 0.0022	0.0611 ± 0.0021	0.0528 ± 0.00084	0.108 ± 0.048	0.0695 ± 0.0084	0.0665 ± 0.0098	0.05093 ± 0.00012
CCOC(=O)n1ccn(C)c1=S [Carbimazole]	0.239 ± 0.0029	0.297 ± 0.0079	0.27 ± 0.012	0.192 ± 0.0037	0.212 ± 0.0081	0.145 ± 0.0022	0.346 ± 0.079	0.284 ± 0.037	0.216 ± 0.011	0.239 ± 0.025	0.424 ± 0.011	0.407 ± 0.0073
COc1ccccc1O [Guaiacol]	0.255 ± 0.0046	0.314 ± 0.0073	0.2742 ± 0.0019	0.192 ± 0.012	0.203 ± 0.012	0.135 ± 0.0042	0.212 ± 0.031	0.364 ± 0.063	0.19 ± 0.008	0.202 ± 0.028	0.407 ± 0.016	0.356 ± 0.009
CC(C)NCC(O)c1cc(O)cc(O)c1 (configuration not stated) [Metaproterenol sulfate, orciprenaline sulfate]	0.247 ± 0.0097	0.291 ± 0.0065	0.268 ± 0.01	0.2 ± 0.03	0.185 ± 0.011	0.144 ± 0.0048	0.283 ± 0.046	0.346 ± 0.019	0.177 ± 0.013	0.183 ± 0.015	0.411 ± 0.011	0.352 ± 0.029
Cc1cc2c(cc1S(N)(=O)=O)S(=O)(=O)CCC2 [Meticrane]	0.252 ± 0.0068	0.292 ± 0.011	0.259 ± 0.012	0.234 ± 0.034	0.172 ± 0.013	0.142 ± 0.0066	0.389 ± 0.044	0.425 ± 0.049	0.186 ± 0.0019	0.281 ± 0.079	0.408 ± 0.0074	0.254 ± 0.17
OCCOCCN1CCN(C2=Nc3ccccc3Sc3ccccc32)CC1 [Quetiapine hemifumarate]	0.158 ± 0.01	0.25 ± 0.0048	0.255 ± 0.0044	0.203 ± 0.026	0.121 ± 0.0057	0.151 ± 0.0081	0.162 ± 0.024	0.361 ± 0.016	0.174 ± 0.013	0.187 ± 0.021	0.396 ± 0.0062	0.289 ± 0.0089
OCCOCCN1CCN(C(c2ccccc2)c2ccc(Cl)cc2)CC1 (configuration not stated) [Hydroxyzine dihydrochloride]	0.142 ± 0.0048	0.202 ± 0.0073	0.243 ± 0.004	0.171 ± 0.0032	0.11 ± 0.0035	0.1214 ± 0.0011	0.164 ± 0.0026	0.27 ± 0.013	0.182 ± 0.011	0.239 ± 0.048	0.421 ± 0.009	0.219 ± 0.011
CCc1cccc2c3c([nH]c12)C(CC)(CC(=O)O)OCC3 (configuration not stated) [Etodolac]	0.24 ± 0.0076	0.272 ± 0.0061	0.264 ± 0.01	0.162 ± 0.0052	0.147 ± 0.004	0.1376 ± 0.00061	0.276 ± 0.027	0.267 ± 0.017	0.195 ± 0.0073	0.261 ± 0.033	0.409 ± 0.011	0.264 ± 0.013
Cc1cc2cc3c(C)cc(=O)oc3c(C)c2o1 [Trioxsalen]	0.253 ± 0.0068	0.312 ± 0.0079	0.258 ± 0.008	0.192 ± 0.0079	0.161 ± 0.0053	0.1653 ± 0.0007	0.454 ± 0.015	0.423 ± 0.0095	0.231 ± 0.032	0.237 ± 0.012	0.4096 ± 0.0037	0.324 ± 0.024
Nc1ccccc1S(N)(=O)=O [2-Aminobenzenesulfonamide]	0.239 ± 0.0094	0.296 ± 0.019	0.255 ± 0.0044	0.198 ± 0.0049	0.187 ± 0.0032	0.137 ± 0.004	0.399 ± 0.029	0.49 ± 0.028	0.2 ± 0.019	0.202 ± 0.019	0.416 ± 0.013	0.343 ± 0.0096
CC(C)(Oc1ccc(C2CC2(Cl)Cl)cc1)C(=O)O (configuration not stated) [Ciprofibrate]	0.205 ± 0.046	0.263 ± 0.0056	0.273 ± 0.0078	0.154 ± 0.004	0.187 ± 0.016	0.123 ± 0.0026	0.26 ± 0.032	0.303 ± 0.051	0.203 ± 0.018	0.207 ± 0.012	0.43 ± 0.0055	0.312 ± 0.016
NCCNCCNCCNCCN [Tetraethylenepentamine pentahydrochloride]	0.273 ± 0.0096	0.313 ± 0.013	0.263 ± 0.0027	0.217 ± 0.028	0.181 ± 0.011	0.136 ± 0.0077	0.337 ± 0.074	0.441 ± 0.0047	0.196 ± 0.003	0.22 ± 0.015	0.414 ± 0.0053	0.303 ± 0.01
Nc1ccc(S(N)(=O)=O)cc1 [Sulfanilamide]	0.249 ± 0.008	0.302 ± 0.011	0.2715 ± 0.0023	0.248 ± 0.014	0.205 ± 0.0051	0.142 ± 0.0052	0.318 ± 0.027	0.446 ± 0.0081	0.217 ± 0.022	0.263 ± 0.038	0.388 ± 0.033	0.386 ± 0.0053
CC1CNc2c(cccc2S(=O)(=O)N[C@@H](CCCNC(=N)N)C(=O)N2CC[C@@H](C)C[C@@H]2C(=O)O)C1 (some centres not stated) [Argatroban]	0.211 ± 0.0062	0.288 ± 0.0078	0.257 ± 0.0085	0.222 ± 0.014	0.182 ± 0.012	0.144 ± 0.0053	0.348 ± 0.096	0.395 ± 0.048	0.181 ± 0.0099	0.197 ± 0.016	0.404 ± 0.011	0.369 ± 0.016
COc1cc(NC(C)CCCN)c2ncccc2c1 (configuration not stated) [Primaquine diphosphate]	0.0466 ± 0.00081	0.0463 ± 0.00081	0.04143 ± 0.00031	0.0508 ± 0.0023	0.043 ± 0.00026	0.0577 ± 0.0019	0.0857 ± 0.0065	0.0611 ± 0.0046	0.122 ± 0.092	0.0664 ± 0.0032	0.38 ± 0.018	0.08 ± 0.024
CCCCOc1ccc(CC(=O)NO)cc1 [Bufexamac]	0.204 ± 0.0088	0.247 ± 0.014	0.243 ± 0.0037	0.202 ± 0.025	0.118 ± 0.0015	0.0983 ± 0.0016	0.33 ± 0.0049	0.418 ± 0.034	0.18 ± 0.013	0.222 ± 0.088	0.4 ± 0.018	0.284 ± 0.0052

Reference: the supplement of paper PMC9262897, “Low-cost anti-mycobacterial drug discovery using engineered E. coli” (Nature Communications, 2022)
